GPR151 ag: activates the human receptor GPR151; Q8TDV0; PathHunter beta-arrestin GPR151 cells, luminescence; activation, % at 11.2 µM; actives 1% (n = 650,000); AID 1508602; in the data active = activation above about 4.9%
TEAD-YAP inh: TEAD-YAP interaction inhibition; HEK-TIYL cells, TEAD-Gal4/YAP UAS-luciferase luminescence; inhibition, % at 9.12 µM; actives 1.4% (n = 640,000); AID 1259422; in the data active = inhibition above about 32%
MITF inh: human MITF inhibition, primary screen | actives 0.91% (n = 650,000) | AlphaScreen MITF homodimerization, bead proximity signal | O75030 | inhibition, % at 2.6 µM | AID 1259374; in the data active = inhibition above about 50%
FBW7 activator: human FBW7 E3 ligase activation, primary screen; actives 0.13% (n = 650,000); Q969H0; AlphaScreen FBW7–phospho-cyclin E peptide binding, activator screen; normalized activity (activation), % at 26.1 µM; AID 1259310; in the data active = normalized activity above about 1.9%;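 note: purified mutant Fbw7 with reduced substrate affinity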
Numbers stand for hits; i = inactive. Rows were chosen to be rich in hits. Some 3.5% of all compounds tested hit in one or more screens of this group.

SMILES	GPR151 ag	TEAD-YAP inh	MITF inh	FBW7 activator
O=C(CSc1nc2ccsc2c(=O)n1Cc1ccc2c(c1)OCO2)c1ccc(Cl)c(Cl)c1	i	i	i	i
COC(=O)c1ccccc1N=Cc1c(O)n(-c2ccccc2)c(=O)[nH]c1=O	i	i	i	i
COc1cc(Nc2nc(C)cc(Nc3ccc(N4CCOCC4)cc3)n2)cc(OC)c1OC	i	69.9	i	i
OCCN1CCN(C(c2ccc(Cl)cc2)c2ccc3cccnc3c2O)CC1 (stereo not drawn)	i	74	i	i
COc1ccc(C(=O)NC(=S)N2CCN(C)CC2)cc1I	i	i	i	i
COc1ccccc1Cc1nc2cc(C)c(C)cc2[nH]c1=O	i	i	i	i
Cc1cc2nc3s/c(=C/c4cn(Cc5ccccc5)c5ccccc45)c(=O)n3c2cc1C	i	i	i	i
CN1c2ccccc2N(C)C1c1cccc(O)c1	i	i	i	i
Fc1cc(-c2ccnc(Nc3ccc(-c4ncn[nH]4)cc3)n2)cc(N2CCOCC2)c1	i	74	i	i
CN(C)CCP(=O)(CCN(C)C)c1ccccc1	i	i	i	i
Cc1nc2cc(-c3cccc(F)c3)nn2c(C)c1CCC(=O)O	i	42.9	i	i
COc1cccc(-c2nnc3n2N=C(c2ccc(Br)cc2)CS3)c1	i	i	i	i
CCOC(=O)C(C#N)C1(O)C(=O)c2ccccc2C1=O (stereo not drawn)	i	i	57	i
OCC1CCCN1c1cc(Nc2ccc3c(c2)OCO3)ncn1 (stereo not drawn)	i	37	i	i
c1c2c(cc3sc(N4CCOCC4)nc13)OCCO2	i	69	i	i
O=C(Nc1nnc(-c2ccccc2)o1)c1ccc([N+](=O)[O-])o1	i	i	i	i
N=c1sccn1CC(=O)c1ccc2c(c1)OCCO2	i	34.8	i	i
COCCCNC(=O)CCCn1sc2ccccc2c1=O	i	i	i	i
Cc1ccc(C(O)CNC(=O)c2ccccc2Br)o1 (stereo not drawn)	i	i	i	i
Cc1cc(-c2cnc(N3CCCC3)nc2C2CCCN(C(=O)c3ccco3)C2)on1 (stereo not drawn)	i	51	i	i
COc1cc(NC(=O)c2cccc(-c3cccc(N)c3)n2)cc(OC)c1OC	i	34	i	i
COCCCNc1c(-c2ccc(Cl)cc2)c(=O)c1=O	i	48	i	i
CCOc1ccc(Cl)cc1C1C2=C(CC(C)(C)CC2=O)N(C)C2=C1C(=O)CC(C)(C)C2	i	i	i	i
O=C(N/N=C\c1cccc(O)c1)c1ccccn1	i	74	i	i
COc1cc(/C=C(\C#N)C(=O)Nc2ccc(F)cc2)cc([N+](=O)[O-])c1O	i	37	i	i
SMILES	GPR151 ag	TEAD-YAP inh	MITF inh	FBW7 activator
Cn1c(=NC(=O)CSCC(=O)NC2CCCCC2)sc2ccccc21	i	i	i	i
COc1cc(C2C=C(c3ccc(Cl)cc3)Nc3ncnn32)cc(OC)c1OC (stereo not drawn)	i	64	i	i
COC1(C(=O)C(=O)Nc2ccccc2Cl)NC2(CCCC2)Cc2ccccc21 (stereo not drawn)	i	i	i	i
CNC(=O)c1ccnc(Nc2cc(Nc3ccccc3C(=O)NC)c(C(F)(F)F)cn2)c1	i	85	i	i
Cc1ccc(NC(=O)c2c(NC(=O)c3ccc(Br)cc3)sc3c2CCCC3)c(C)c1	i	i	i	2.1
CC(=C/c1ccccc1)/C=N/n1c(-c2ccncc2)n[nH]c1=S	i	39	i	i
N/C(=N\S(=O)(=O)c1ccc(Cl)cc1)c1ccccc1	i	i	i	i
Cc1ccc2[nH]c(=O)c3cc(C(=O)N4CCN(C)CC4)sc3c2c1	i	i	i	i
CCC(C)(C)C(=O)Nc1ccc(S(=O)(=O)N2CCC(C)CC2)cc1	i	i	i	2.2
Cc1cc2[nH]c(=O)c(=O)[nH]c2cc1S(=O)(=O)N(C)Cc1ccccc1	i	i	i	i
CC(=O)NC1=NN(C(C)=O)C(C)(c2cccc(OC(=O)c3ccccc3)c2)S1 (stereo not drawn)	i	61	i	i
O=C(Nc1cc(F)ccc1F)c1nc2ncccn2n1	i	i	i	i
CCC(C)NC(=O)CSc1nc2cc3c(cc2cc1C#N)OCO3 (stereo not drawn)	i	51	i	i
c1cncc(CNc2nc(Nc3ccc(N4CCOCC4)cc3)nc3c2ncn3-c2ccsc2)c1	i	56.5	i	i
COc1ccc(OC)c(NC(=O)CSc2nnc(-c3ccccc3)n2-n2cccc2)c1	i	i	i	i
